Measurements taken from PubChem BioAssay AID1159580 (chemical genetic matrix, 2015).
Values joined by “and” are separate entries in the source; they are usually repeats but may differ in a detail not shown here. Equal values may be shown once. The whole screen tested about 5,500 compounds, of which about 2,000 (36%) were called active. Inconclusive results (about 18%) are left out. Rule as the data show it: active = normalized growth mostly below about 0.91 (no sharp cut-off); inconclusive = no clear call, values can overlap the other calls; inactive = mostly above about 0.92. This is one part of the list.

Experiment: chemical genetic growth profiling, strain panel (AID 1159580);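 also: tested at 20 µM; growth read once vehicle control cultures reached saturation at 30 °C; 1 = growth at the plate median or of vehicle wells; lower values mean less growth of the strain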
Settings: S. cerevisiae deletion strains, growth OD

Measured: normalized growth

COC(=O)C1=C(C)NC(C)=C(C(=O)OCCN(C)Cc2ccccc2)C1c1cccc([N+](=O)[O-])c1 (stereo not given)
inactive: locus YAL013W, strain DEP1, hits give low values 1 | locus YAL021C, strain ccr4, hits give low values 0.98 | locus YAL026C, strain drs2, hits give low values 0.979 | locus YAL030W, strain snc1, hits give low values 1.01 | locus YAL040C, strain CLN3, hits give low values 1.02 | locus YBL061C, strain skt5, hits give low values 0.984 | locus YBR009C, strain hhf1, hits give low values 0.984 | locus YBR021W, strain FUR4, hits give low values 0.935 | locus YBR023C, strain chs3, hits give low values 0.989 | locus YBR171W, strain sec66, hits give low values 0.986 | locus YBR229C, strain ROT2, hits give low values 0.952 | locus YBR231C, strain swc5, hits give low values 0.978 | locus YBR279W, strain paf1, hits give low values 0.975 | locus YCL011C, strain gbp2, hits give low values 0.969 | locus YCL016C, strain dcc1, hits give low values 0.982 | locus YCL029C, strain bik1, hits give low values 0.981 | locus YCL061C, strain MRC1 (second series), hits give low values 0.972 | locus YCL069W, strain vba3, hits give low values 1 | locus YCR088W, strain abp1, hits give low values 0.984 | locus YDL005C, strain med2, hits give low values 0.986 | locus YDL035C, strain GPR1, hits give low values 0.983 | locus YDL040C, strain nat1, hits give low values 0.973 | locus YDL074C, strain BRE1, hits give low values 0.917 | locus YDL101C, strain DUN1, hits give low values 0.979 | locus YDL134C, strain PPH21, hits give low values 0.976 | locus YDL185W, strain tfp1, hits give low values 0.977 | locus YDL192W, strain arf1, hits give low values 0.992 | locus YDR001C, strain nth1, hits give low values 0.974 | locus YDR069C, strain doa4, hits give low values 0.977 | locus YDR101C, strain arx1, hits give low values 0.986 | locus YDR137W, strain rgp1, hits give low values 1.02 | locus YDR150W, strain NUM1, hits give low values 0.977 and 0.972 | locus YDR159W, strain sac3, hits give low values 0.93 | locus YDR162C, strain NBP2, hits give low values 1 | locus YDR195W, strain ref2 0.96 | locus YDR297W, strain sur2, hits give low values 0.972 | locus YDR318W, strain mcm21, hits give low values 0.944 | locus YDR334W, strain swr1, hits give low values 0.925 | locus YDR335W, strain msn5, hits give low values 0.986 | locus YDR363W, strain ESC2, hits give low values 1.03 | locus YDR388W, hits give low values 0.993 | locus YDR392W, strain spt3, hits give low values 0.968 | locus YDR502C, strain sam2, hits give low values 0.981 | locus YEL003W, strain gim4, hits give low values 0.996 | locus YEL037C, strain rad23, hits give low values 0.981 | locus YEL061C, strain CIN8 (second series), hits give low values 0.99 | locus YEL061C, strain CIN8, hits give low values 0.994 | locus YER002W, strain NOP16, hits give low values 1.01 | locus YER015W, strain faa2, hits give low values 0.988 | locus YER016W, strain bim1, hits give low values 0.983 | locus YER110C, hits give low values 0.976 | locus YER111C, strain swi4, hits give low values 0.989 | locus YER155C, strain BEM2 (second series), hits give low values 0.968 | locus YER155C, strain BEM2, hits give low values 0.99 | locus YER167W, strain BCK2, hits give low values 0.994 | locus YFR010W, strain ubp6, hits give low values 0.978 | locus YGL078C, strain dbp3, hits give low values 0.979 | locus YGL086W, strain mad1, hits give low values 0.986 | locus YGL167C, strain pmr1, hits give low values 1.05 | locus YGL173C, strain kem1, hits give low values 0.982 | locus YGL227W, strain vid30, hits give low values 0.989 | locus YGL240W, strain doc1, hits give low values 0.97 | locus YGL248W, strain PDE1, hits give low values 0.991 | locus YGL253W, strain hxk2, hits give low values 0.988 | locus YGR078C, strain PAC10, hits give low values 0.955 | locus YGR135W, strain pre9, hits give low values 0.972 | locus YGR229C, strain SMI1, hits give low values 0.982 | locus YGR252W, strain gcn5, hits give low values 0.902 | locus YHR013C, strain ard1, hits give low values 0.978 | locus YHR027C, strain rpn1, hits give low values 0.983 | locus YHR030C, strain SLT2, hits give low values 0.987 and 0.976 | locus YHR079C, strain IRE1 (second series), hits give low values 0.982 | locus YHR079C, strain IRE1, hits give low values 0.949 | locus YHR094C, strain hxt1, hits give low values 0.988 | locus YHR129C, strain ARP1, hits give low values 0.994 | locus YHR142W, strain chs7, hits give low values 1.02 | locus YHR200W, strain rpn10, hits give low values 0.989 | locus YIL066C, strain RNR3, hits give low values 0.973 | locus YIL073C, strain SPO22, hits give low values 1.12 | locus YIL125W, strain kgd1, hits give low values 0.99 | locus YIR030C, strain dcg1, hits give low values 0.979 | locus YJL092W, strain hpr5, hits give low values 0.996 | locus YJL095W, strain BCK1 (second series), hits give low values 0.983 | locus YJL095W, strain BCK1, hits give low values 0.988 and 0.979 | locus YJL115W, strain asf1, hits give low values 0.989 | locus YJL129C, strain trk1, hits give low values 0.959 | locus YJL134W, strain LCB3, hits give low values 0.987 | locus YJL154C, strain vps35, hits give low values 0.971 | locus YJL164C, strain tpk1, hits give low values 0.998 | locus YJL166W, strain qcr8, hits give low values 0.993 | locus YJL168C, strain set2, hits give low values 1 | locus YJL187C, strain SWE1 (second series), hits give low values 0.973 | locus YJL187C, strain SWE1, hits give low values 0.993 | locus YJR043C, strain POL32, hits give low values 0.997 | locus YJR066W, strain TOR1, hits give low values 0.917
